Tb PYK inh – qHTS of Trypanosoma Brucei Inhibitors | TbPYK enzyme, Kinase-Glo Plus ATP luminescence, 45 min | Potency, µM (series often up to 76.8 µM), actives largely listed as inhibitors | 410,000 compounds, 0.12% hits; note: nearly all actives have a fitted effect of over 50% in size
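ADP (130 uM final) triggers the TbPYK reaction after compound addition; incubation is 45 min at room temperature. Kinase-Glo Plus is then added and luminescence imaged. Normalized data are fitted to concentration-effect curves.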
SARS PLpro yeast – qHTS of Yeast-based Assay for SARS-CoV PLP. S. cerevisiae expressing SARS-CoV PLpro, growth rescue. Potency, µM (titrated, usually from 32.9 µM), usual class: activators. 330,000 compounds, 0.19% hits. AID 485353, 2010; calls by dose curve; note: nearly all actives have a fitted effect of over 55% in size
LmPK inhibitor – qHTS Assay for Inhibitors of Leishmania Mexicana Pyruvate Kinase (LmPK) | Q27686 | purified LmPK, Kinase-Glo ATP luminescence, 1 h | Potency, µM (highest dose often 57.5 µM), usual class: inhibitors | 290,000 compounds, 0.37% hits | AID 1721, 2009
Target sequence (Q27686 whole entry, looked up): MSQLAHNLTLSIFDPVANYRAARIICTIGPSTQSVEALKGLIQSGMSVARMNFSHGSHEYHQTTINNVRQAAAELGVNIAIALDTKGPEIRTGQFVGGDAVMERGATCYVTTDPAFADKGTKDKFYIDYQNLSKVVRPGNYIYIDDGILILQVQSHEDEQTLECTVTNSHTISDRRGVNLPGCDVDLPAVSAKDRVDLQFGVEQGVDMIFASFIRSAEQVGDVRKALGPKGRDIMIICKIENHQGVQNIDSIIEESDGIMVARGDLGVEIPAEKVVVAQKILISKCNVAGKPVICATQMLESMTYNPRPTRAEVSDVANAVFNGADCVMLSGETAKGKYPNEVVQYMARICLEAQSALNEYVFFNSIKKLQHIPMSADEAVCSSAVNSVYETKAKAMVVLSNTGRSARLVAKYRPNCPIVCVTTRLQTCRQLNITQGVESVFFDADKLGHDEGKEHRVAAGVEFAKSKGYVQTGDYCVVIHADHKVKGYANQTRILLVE
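Screened at intermediate enzyme activity to detect both inhibitors and activators: LmPK at 0.1 nM, with a 0.5 nM enzyme column as activation reference. PEP 0.5 mM, ADP 0.1 mM; ATP detected by luminescence after 1 h.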
Shiga toxin inh – A qHTS for Small Molecule Inhibitors of Shiga Toxin | AID 2315, 2010 | inhibition, % at 38.7 µM | Vero cells, Shiga toxin protein synthesis inhibition reporter | 290,000 compounds, 9.2% hits; in the data active = inhibition mostly above about 28%, no sharp cut-off; inactive = mostly below about 43%
CHX counter – Cycloheximide Counterscreen for Small Molecule Inhibitors of Shiga Toxin | cell reporter, cycloheximide protein synthesis inhibition counterscreen | max response, % | 300,000 compounds, 12% hits | AID 2314, 2010; in the data active = max response mostly above about 13%, no sharp cut-off; inactive = mostly below about 14%; note: read at 38.3 µM for the half of the compounds with a filed dose
NS1 inh – qHTS Assay for Inhibitors of Influenza NS1 Protein Function | 270,000 compounds, 0.4% hits | Potency, µM (doses to about 46.1 µM) | AID 2326, 2010; calls by dose curve; note: actives are rising curves; nearly all actives have a fitted effect of over 50% in size
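Growth recovery, yeast-based: influenza A NS1 expressed in S. cerevisiae causes slow growth, and suppressors are detected by OD600. The parent strain without NS1 is used as positive control.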
Numbers stand for hits; – = inactive; ? = inconclusive; · = no result given; + = active, no number. Many of the other results were omitted from the sample, so hits are more common in it than they were. Unless noted, calls come from the whole dose curve; as a rule, active = well fitted curve in the direction sought with a large enough effect; inconclusive = small, poorly fitted or top-dose-only effect, or another doubt; inactive = no such curve, though single readings can be large; an effect the other way counts as inactive or inconclusive.

SMILES | Tb PYK inh | SARS PLpro yeast | LmPK inhibitor | Shiga toxin inh | CHX counter | NS1 inh
COc1ccc2oc(C(=O)NCC3CCCO3)c(C)c2c1 (stereo not drawn) | – | – | – | 98 | 65 | –
Cc1nc(CSc2nsc(/C=C/N(C)C)c2C#N)cs1 | – | – | – | 102.6 | 28.7 | ·
O=C(CCCc1ccccc1)c1ccc2c(c1)OCCO2 | – | – | ? | – | – | –
Cn1cnc([N+](=O)[O-])c1S(=O)(=O)Oc1ccc(Cl)cc1 | – | · | · | · | · | ·
COc1ccc(-c2nnc(SCC(=O)c3ccc(O)cc3O)o2)cc1 | – | – | – | 33 | – | –
CC(C)N1CCC(=NNC(=O)c2cccs2)CC1 | – | – | – | 114 | 46 | –
O=C(O)c1ccccc1NCc1cccs1 | – | – | – | · | – | –
O=C(CSc1nc2c(cnn2-c2ccc(F)cc2)c(=O)[nH]1)Nc1ccccc1C(F)(F)F | – | · | · | · | · | ·
CC(C)COC(=S)Nc1ccccc1 | – | – | – | – | 32 | –
COc1ccc(NC(=S)N(CCc2c(C)[nH]c3ccc(C)cc23)Cc2ccco2)cc1 | – | – | – | – | – | –
C=C(CN(C)C)C(=O)c1ccc(OC2OC(COC(C)=O)C(OC(C)=O)C(OC(C)=O)C2OC(C)=O)cc1 (stereo not drawn) | – | · | · | · | · | ·
COc1ccc(C(=O)Nc2ccc3c(c2)Cc2ccccc2-3)cc1 | – | – | – | – | – | –
CC(C)(c1ccc(O)cc1)c1ccc(O)c(C(=O)O)c1 | – | · | · | · | · | ·
O=C(c1ccco1)N1CCCC(c2nc(-c3ccc(S(=O)(=O)NCc4ccccc4)cc3)no2)C1 (stereo not drawn) | – | – | – | + | – | –
Cc1cccc(-c2noc(-c3ccoc3C)n2)c1 | – | – | ? | 100 | 35 | –
c1ccc(NC2=NCCCCS2)cc1 | – | – | – | – | – | –
CCc1nnc(NC(=O)CSc2ccc(-c3nc4ccccc4[nH]3)cn2)s1 | – | – | – | 83 | 26 | –
O=C(Nc1ccc2nccnc2c1)c1cnccn1 | – | – | – | 47 | 19 | –
CN(CC(=O)Nc1ccc(Cl)cc1)C(=O)CNC(=O)Cc1cccc2ccccc12 | – | – | · | · | · | ·
O=C(Cc1ccccc1F)Nc1cccc(S(=O)(=O)N2CCCCC2)c1 | – | · | · | · | · | ·
COc1cccc(-c2nc3nc(C)cc(C)n3c2NC2CCCC2)c1 | – | · | · | · | · | ·
COCCN(CCOC)C(=O)c1cc2sc3ccccc3c2s1 | – | – | – | – | – | –
Cc1nc(NC(=O)CSc2ccc(-c3nc4ccccc4[nH]3)cn2)sc1C | – | – | – | – | – | –
COc1ccc(/C=C/C2=NN(Cc3ccccc3)C(=O)CC2)cc1 | – | – | – | – | – | ·
CN1CCC(N(C)C(=S)Nc2ccc(SC(F)F)cc2)CC1 | – | – | – | + | 24.4 | –
SMILES | Tb PYK inh | SARS PLpro yeast | LmPK inhibitor | Shiga toxin inh | CHX counter | NS1 inh
S=c1[nH]nc(-c2ccco2)n1/N=C/c1ccc(Cl)cc1 | 3.98µM | – | – | – | – | –
O=C(O)c1cccc(Nc2ncnc3sccc23)c1 | – | – | – | – | 25 | –
Cc1ccc(OCC(=O)O/N=C(\N)c2cccnc2)cc1 | – | – | – | 67.9 | 22.8 | –
CS(=O)(=O)N1CCc2cc(C(=O)Nc3ccc(S(N)(=O)=O)cc3)ccc21 | – | · | · | · | · | ·
CC(=O)N1CC(C)Sc2ccc(S(=O)(=O)NCCc3ccccc3)cc21 (stereo not drawn) | – | – | – | 56 | 32 | –
Cc1ccc(Nc2cc(C)c3ccc(O)cc3n2)cc1C | – | – | – | 83 | 43 | –
O=c1[nH][nH]c(=O)c2c(NS(=O)(=O)c3ccccc3)cccc12 | – | – | – | 62 | 36 | –
CN(C(=O)C1CCOC1)c1nnc(-c2cnccn2)s1 (stereo not drawn) | – | – | – | – | 16 | –
O=C(Nc1ccc2c(c1)OCO2)c1ccc[n+]([O-])c1 | · | – | – | – | – | –
O=C(NCc1ccc(Cl)cc1)c1ccc(Cl)cc1[N+](=O)[O-] | – | – | – | – | – | –
Clc1ccc(-c2nnc(N3CCOCC3)o2)cc1 | – | – | – | 90.3 | 30.9 | –
COc1ccc2c(c1)c1c(c(=O)n(CCc3ccccc3)c(=O)n1Cc1cccc(Cl)c1)n2C | – | · | · | · | · | ·
COc1cccc(NC(=O)CSc2nnc(-c3cc(C)n(-c4ccccc4)c3C)o2)c1 | – | – | – | 101 | 48 | –
CCc1ccc(-c2cn3nc(-c4ccccc4)cnc3n2)cc1 | – | – | – | 63.8 | 24.6 | –
Fc1ccc(-c2nnc(SCc3cccnc3)o2)cc1 | – | – | – | 66 | 26 | –
C/C(=N\NC(=O)c1ccccc1)c1ccc2c(c1)OCO2 | – | – | – | 95.7 | 51.4 | –
CCOC(=O)C1(Cc2ccc(OC)cc2)CCN(C(=O)c2cccc3nccnc23)CC1 | – | – | – | – | – | –
O=C(Nc1ccc2ccccc2c1)c1cccnc1 | – | – | – | + | 47 | –
CCCCN(C(=O)CNC(=O)c1cccs1)C(C(=O)NC1CCCC1)c1ccncc1 (stereo not drawn) | – | – | – | – | 28 | –
CN(C)c1ccc(C2CC(c3ccccc3)=Nc3nc(-c4ccccc4)cn32)cc1 (stereo not drawn) | · | – | – | – | 31 | –
Cc1ccc(CN(C(=O)Nc2cccc(Cl)c2)c2ccccn2)cc1 | – | · | · | · | · | ·
COc1ccc(NC(=O)c2cc(Cl)ccc2NC(=O)c2ccco2)c(OC)c1 | – | – | – | – | – | –
COc1ccc(-c2nc(-c3ccc(Br)cc3)no2)c(OC)c1 | – | · | – | 196.6 | 39.0 | –
COc1ccc(/C=N/NC(=O)c2nc(-c3ccccc3)n(-c3ccccc3)n2)cc1 | – | – | – | – | – | –
CCOc1ccc(S(=O)(=O)N2CCN(C(=O)c3ccc(Cl)c(S(=O)(=O)N4CCOCC4)c3)CC2)cc1 | – | · | · | · | · | ·
SMILES | Tb PYK inh | SARS PLpro yeast | LmPK inhibitor | Shiga toxin inh | CHX counter | NS1 inh
N/C(=N\NC(=O)Nc1ccccc1)c1ccccn1 | – | – | – | 57 | 45 | –
CCN(CC(=O)Nc1ccc(OC)cc1)C(=O)Cc1ccc(OC)c(S(=O)(=O)N2CCOCC2)c1 | – | – | · | · | · | ·
O=C(/C=C/c1ccoc1)c1ccccc1O | – | – | – | 97 | 44 | –
COc1cccc(NC(=O)N2CCN3CCCCC3C2)c1 (stereo not drawn) | – | · | · | · | · | ·
Cn1c(SCc2ccccc2)nnc1-c1cnccn1 | – | – | – | 97.4 | 37.0 | –
Cc1sc2c(c1C)CN(C(C)(C)C)CN2C(=O)c1ccccc1 | – | – | – | 91.0 | 38.4 | –
COc1ccc(CCNC(=O)CN(c2cc(C)cc(C)c2)S(=O)(=O)c2c(C)noc2C)cc1OC | – | – | – | – | – | –
COc1cc2nc(Nc3ccc(F)cc3)nc(N)c2cc1OC | – | – | – | – | 16.5 | –
COc1ccc(OC)c(C2=Nn3c(nnc3-c3ccccc3O)SC2)c1 | · | · | · | – | – | ·
CCOC(=O)N1CCC(Nc2nc3ccccc3nc2NS(=O)(=O)c2ccc(Cl)cc2)CC1 | – | – | – | 96 | 30 | –
